From PubChem BioAssay AID624255 (Broad Institute, 2012)
Several values for one entry are separate records, joined by “and”; a condition that tells them apart may be missing. Identical values can stand only once. The whole screen tested about 77,000 compounds, of which about 4,600 (6%) were called active. Roughly 1% stayed inconclusive and do not appear here.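 Rule for the calls: active = mean inhibition above about 93%, with at least 55% of replicates each passing it (limit read from the data, passing the limit was not always enough); inconclusive = only one of those two conditions holds; inactive = neither condition holds.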 Shown is part of a subset that was picked to be rich in actives.

Assay: growth inhibition of T. cruzi in host fibroblasts – cell-based, beta-gal Tulahuen parasites, NIH3T3 host, luminescence, primary screen (AID 624255)
Details: T. cruzi beta-gal in NIH3T3, GalScreen luminescence, 90 h; at 8.34 µM; stronger effect = higher value

Row | SMILES | inhibition
1 | C[C@H]1CN([C@@H](C)CO)C(=O)CCCn2nncc2CO[C@H]1CN(C)C(=O)Oc1cccc2ccccc12 | -20.3% (inactive) and -6.68% (inactive)
2 | COC(=O)[C@@H]1[C@@H](CO)[C@@H]2Cn3c(ccc(C4=CCCCC4)c3=O)[C@H]1N2CC1CC1 | 48.5% (inactive)
3 | O=C(Cc1cccnc1)N1CCCCN2[C@@H](CO)[C@H](c3ccc(C#CC4CCCC4)cc3)[C@@H]2C1 | 110% (active)
4 | COc1cccc(-c2ccc3n(c2=O)C[C@@H]2[C@@H](CO)[C@H](C(=O)O)[C@H]3N2C(=O)c2cnccn2)c1 | 39.3% (inactive)
5 | O=C(Cc1ccccn1)N1CCCCN2[C@H](C1)[C@H](c1ccc(-c3ccccc3F)cc1)[C@@H]2CO | 16.7% (inactive)
6 | O=C(Cc1ccncc1)N1CCCCN2[C@@H](CO)[C@H](c3ccc(-c4ccncc4)cc3)[C@@H]2C1 | 60.5% (inactive)
7 | O=C(O)[C@H]1[C@H](CO)[C@H]2Cn3c(ccc(-c4ccccc4F)c3=O)[C@@H]1N2C(=O)c1cccnc1 | 30% (inactive)
8 | COC(=O)[C@H]1[C@H](CO)[C@H]2Cn3c(ccc(C4=CCCC4)c3=O)[C@@H]1N2C(=O)CC1CC1 | 11.8% (inactive)
9 | O=C(Cc1ccccc1)N1CCCCN2[C@H](C1)[C@H](c1ccc(C#CC3(O)CCCC3)cc1)[C@@H]2CO | 84.7% (inactive)
10 | OC[C@@H]1[C@H]2c3ccccc3NC[C@H]2N1Cc1cccnc1 | 77.8% (inactive)
11 | O=C(Cc1ccccn1)N1CCCCN2[C@@H](CO)[C@@H](c3ccc(C#Cc4ccccc4)cc3)[C@@H]2C1 | 110% (active)
12 | COc1ccc(C#Cc2ccc([C@H]3[C@H](CO)N4CCCCN(C(=O)Cc5ccccc5)C[C@@H]34)cc2)cc1 | 109% (active)
13 | N#Cc1cccc(-c2ccc([C@H]3[C@@H](CO)N4CCCCN(C(=O)Cc5cccnc5)C[C@@H]34)cc2)c1 | 61.2% (inactive)
14 | O=C(Cc1ccncc1)N1CCCCN2[C@@H](CO)[C@H](c3ccc(C#CC4(O)CCCC4)cc3)[C@@H]2C1 | 93.8% (inactive)
15 | COc1ccc(-c2ccc([C@H]3[C@H](CO)N4CCCCN(C(=O)Cc5ccncc5)C[C@@H]34)cc2)cc1 | 102% (active)
16 | COC(=O)[C@H]1[C@H](CO)[C@H]2Cn3c(ccc(-c4cccc(F)c4)c3=O)[C@@H]1N2Cc1ccccc1 | 8.82% (inactive)
17 | COC(=O)[C@H]1[C@H](CO)[C@H]2Cn3c(ccc(-c4ccccc4F)c3=O)[C@@H]1N2C(=O)C1CCC1 | 44.2% (inactive)
18 | O=C(Cc1ccccc1)N1CCCCN2[C@H](CO)[C@H](c3ccc(C#Cc4ccccc4)cc3)[C@H]2C1 | 94.6% (inactive)
19 | C/C=C/c1ccc([C@H]2[C@H](CO)N3CCCCN(C(=O)Cc4ccncc4)C[C@@H]23)cc1 | 126% (active)
20 | O=C(O)[C@H]1[C@H](CO)[C@H]2Cn3c(cccc3=O)[C@@H]1N2C(=O)c1ccccc1 | 42.5% (inactive)
21 | O=C(Cc1ccncc1)N1CCCCN2[C@H](CO)[C@@H](c3ccc(C#CC4(O)CCCC4)cc3)[C@H]2C1 | 63% (inactive)
22 | C[C@H]1CN([C@@H](C)CO)C(=O)CCCn2nncc2CO[C@H]1CN(C)C(=O)Oc1ccccc1 | 32% (inactive) and -17.3% (inactive)
23 | COC(=O)[C@@H]1[C@@H](CO)[C@@H]2Cn3c(ccc(-c4ccc(F)cc4)c3=O)[C@H]1N2C(C)=O | -2.43% (inactive)
24 | COC(=O)C[C@@H]1CC[C@@H]2NC[C@@H](O)COC[C@H]2O1 | 54.8% (inactive)
25 | COc1cccc(-c2ccc([C@H]3[C@H]4CN(C(=O)Cc5ccncc5)CCCCN4[C@H]3CO)cc2)c1 | 80.9% (inactive)
